A selection: hits, their analogues and other compounds. The true share with any hit is near 1.9%.
MLL CXXC-DNA inh = qHTS Fluorescence Polarization Assay for Inhibitors of MLL CXXC domain - DNA interaction. Histone-lysine N-methyltransferase 2A (Homo sapiens), Q03164. MLL-CXXC / FITC-HOXA9 DNA fluorescence polarization. Potency, µM (top dose mostly 115 µM), without a hit: top-dose activity change, negative = inhibition, most hits filed as inhibitors. actives 0.037% (n = 290,000). AID 2662, 2010; active = well fitted inhibition curve with a large enough effect in the polarisation, with a control signal flat, not every such curve was filed as active; inconclusive = small, poorly fitted or top-dose-only effect, or effect the other way, or a change in a side signal; inactive = no such curve, though single readings can be large or run the other way; the % refers to the polarisation; note: potency is the fitted concentration of half-maximal effect
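Steps: dispense CXXC domain solution (7 uM) → pin compounds or unlabeled HOX-A9 DNA control → 5 min ambient → add FLSN-HOX-A9 solution (50 nM) → spin → 30 min ambient → fluorescence polarization. Tris pH 7.5/NaCl/DTT/BSA buffer.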
ClpP mod = qHTS Assay for Activators of ClpP; AID 651965, 2013; ATP-dependent Clp protease proteolytic subunit (Bacillus subtilis (strain 168)), P80244; Potency, µM (top dose mostly 57.5 µM), for inactives: top-dose activity change, negative = active; actives 1.9% (n = 340,000); purified B. subtilis ClpP, FRET peptide cleavage, 20 min; active = well fitted falling curve with a large enough effect; inconclusive = small, poorly fitted or top-dose-only effect; inactive = no such curve, though single readings can be large or run the other way; note: potency is the fitted concentration of half-maximal effect; the source files actives as falling curves though it sought activators and does not explain the sign; nearly all actives have a fitted effect of over 65% in size
Target sequence (P80244 whole entry, looked up): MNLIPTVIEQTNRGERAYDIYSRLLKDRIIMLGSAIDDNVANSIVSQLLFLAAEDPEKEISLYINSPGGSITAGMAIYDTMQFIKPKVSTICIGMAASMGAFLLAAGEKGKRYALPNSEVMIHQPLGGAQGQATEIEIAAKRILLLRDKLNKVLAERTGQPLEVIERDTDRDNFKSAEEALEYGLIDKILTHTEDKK
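Buffer: 100 mM Tris/HCl pH8, 100 mM KCl, 0.05% low protease BSA, 2.5% glycerol, 0.01% Tween-20. ClpP 10 microg/mL final; 20 min RT; delta FRET normalized to ADEP and DMSO controls.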
Menin-MLL TR inh = qHTS Assay for Inhibitors Targeting the Menin-MLL Interaction in MLL Related Leukemias: Competition With Texas Red Labeled MLL-derived Mutant Peptide. actives 0.23% (n = 270,000). Potency, µM (doses to about 61.6 µM), for the others: at the top dose FP activity change, negative = inhibition, usual class: inhibitors. Menin + Texas Red MLL mutant peptide, fluorescence polarization; active = well fitted inhibition curve with a large enough effect in the polarisation, with a control signal flat, not every such curve was filed as active; inconclusive = small, poorly fitted or top-dose-only effect, or effect the other way, or a change in a side signal; inactive = no such curve, though single readings can be large or run the other way; the % refers to the polarisation; note: potency is the fitted concentration of half-maximal effect; % of control where 0% means no effect
Epigenetic derep = Quantitative High-Throughput Screen for Regulators of Epigenetic Control; Potency, µM (top dose mostly 53.9 µM), without a hit: top-dose GFP activation, hits mostly activators; actives 0.2% (n = 280,000); murine LDR cells, GFP reporter derepression, 30 h; active = well fitted activation curve with a large enough effect; inconclusive = small, poorly fitted or top-dose-only effect; note: potency is the fitted concentration of half-maximal effect; % of control where 0% means no effect; nearly all actives have a fitted effect of over 60% in size
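Derepression of a silenced CMV-GFP reporter in murine LDR cells is scored by enumerating GFP-positive cells with a laser-scanning microplate cytometer after 30 hours of treatment at 37 C.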
PINK1 expr mod = A Quantitative High throughput Screen to Identify Chemical Modulators of PINK1 Expression. Potency, µM (top dose mostly 76.6 µM), inactives show at the top dose activation (PINK1 increase), actives largely listed as activators. actives 0.2% (n = 410,000). PINK1 immunofluorescence, high-content cytometry, 24 h; active = well fitted activation curve with a large enough effect; inconclusive = small, poorly fitted or top-dose-only effect; cell line not stated here; note: potency is the fitted concentration of half-maximal effect; % of control where 0% means no effect; nearly all actives have a fitted effect of over 65% in size
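PINK1 protein, normally rapidly degraded, was detected by immunofluorescence after 24 hour compound treatment of a stable cell line. Titration data (5 concentrations) came from laser-scanning cytometry, with CCCP-treated wells as controls.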
Menin MLL FP FL = qHTS Assay for Inhibitors Targeting the Menin-MLL Interaction in MLL Related Leukemias: Competition With Fluorescein Labeled MLL-derived Peptide; FP activity change, % at 61.4 µM; AID 1766, 2009; Fluorescence polarization, fluorescein-MLL peptide displacement from menin; 290,000 tested, under 10 active; active = well fitted curve in the direction sought with a large enough effect in the polarisation, not every such curve was filed as active; inconclusive = small, poorly fitted or top-dose-only effect, or effect the other way, or a change in a side signal; inactive = no such curve, though single readings can be large or run the other way; the % refers to the polarisation; note: % of control where 0% means no effect
The depositor's hits bear a star; ? = inconclusive; / = not tested or not shown; ! = a repeat was not active; [ ] = remark or other dose.

SMILES	MLL CXXC-DNA inh	ClpP mod	Menin-MLL TR inh	Epigenetic derep	PINK1 expr mod	Menin MLL FP FL
CCCCCn1c(N)c(C#N)c2nc3ccccc3nc21	2%	?	2%	1%	2%[38.3 µM]	1
CC(C)N1CC(O)=C(c2nc3ccccc3c(=O)[nH]2)C1=N	-2%	28µM*	/	0%	1%	0
CCN1c2ccccc2-c2nc3ccccc3n2C1c1cccnc1 (configuration not stated)	-1%	32µM*	-7%	0%	/	0
COc1ccc(S(=O)(=O)N2CCN(c3nc(-c4cccs4)nc4ccccc34)CC2)cc1	/	28µM*!	/	/	0%	/
COC(=O)C1CCN(Cc2ccc3c(c2)CN(C(=O)c2cc(C4CC4)on2)CCO3)CC1	/	/	/	/	0%	/
COc1ccccc1Oc1coc2c(CN(C)C)c(O)ccc2c1=O	-2%	28µM*	-13%	-1%	-1%	3
CCOC(=O)c1c(OCC)[nH]c2c1cc(O)c1ccccc12	4%	22µM*	?	1%	-1%[38.3 µM]	-2
Cc1ccccc1Cc1nc2cccnc2n1C1CCN(C(=O)CC2NC(=O)c3ccccc32)CC1 (configuration not stated)	/	/	/	/	1%	/
CCCN(Cc1cc2cc(OC)ccc2[nH]c1=O)C(=O)c1ccco1	-6%	/	/	0%	-2%	7
Cc1ccc(S(=O)(=O)c2cn(C)c3cc(N4CCCC(C)C4)c(F)cc3c2=O)c(C)c1 (configuration not stated)	/	20µM*	/	0%	3%	/
COc1ccc(-n2c(C)cc(C3=NNC(=NC4CC4)SC3)c2C)cc1	22%	/	9%	3%	32µM*	9
COc1cc(SC#N)ccc1N=Cc1c(C)[nH]n(-c2cccc3ccccc23)c1=O	0%	28µM*	8%	?	-2%	?
CC(C)n1cc(/C=C/c2cc[n+](C)cc2)c2ccccc21	?	/	-18%	/	40µM*	?
Clc1nc(Nc2ccccc2)nc(Nc2ccccc2)n1	52%	32µM*	?	0%	6%	-5
Cc1cccn2cc(CNC(=O)CC3CCCC3)nc12	0%	32µM*	-11%	-1%	1%	1
Cc1ccc(CNc2ncnc3sc(C(=O)N4CCCCC4c4cccnc4)c(C)c23)o1 (configuration not stated)	/	/	/	/	-1%	/
Cc1c(CN2CCOc3ccc(C(C)(O)COc4ccccc4)cc3C2)cnn1C (configuration not stated)	/	/	/	/	0%	/
O=C(Cn1c(=O)oc2cc(S(=O)(=O)N3CCCCCC3)ccc21)NC1CCCCCCC1	1%	0%	-7%	4%	2%	1
CC(C)(C)Nc1nc(Cl)nc(Nc2ccccc2)n1	-5%	1%	-6%	/	1%	4
Cc1cc(C(=O)Nn2c(C3CCCCC3)nc3ccccc3c2=O)ccc1[N+](=O)[O-]	7%	1%	20%	-2%	16µM*	6
O=C(Cn1c2[n+](c3ccccc31)CC(O)CS2)c1ccccc1 (configuration not stated)	9%	3.2µM*	13%	-2%	3%	3
Cc1cn2c(nc(=O)c3cccnc32)s1	9%	16µM*	0%	-1%	2%	0
COc1ccccc1CNC(=O)CSCc1nc(-c2ccc(OC)c(OC)c2)oc1C	/	?	/	-1%	-1%	/
Cc1nc2scc(C)n2c(=O)c1S(=O)(=O)N1CCN(c2ccccc2)CC1	7%	/	-11%	/	4%	1
Cc1cc[n+](CC#N)cc1	/	0%	/	/	1%	/
SMILES	MLL CXXC-DNA inh	ClpP mod	Menin-MLL TR inh	Epigenetic derep	PINK1 expr mod	Menin MLL FP FL
CC(C)(CC(=O)NCc1ccc(Cl)cc1Cl)CC1=NS(=O)(=O)c2ccccc2N1	/	4%	/	1%	45µM*	/
C=Cc1ccc(Cn2c(C(=O)O)c(CNC3CCCCC3)c3ccc(OC)cc32)cc1	/	-11%	/	7%	-1%	/
CCN(CC)C(=O)C1=C(C)Nc2nc3ccccc3n2C1c1ccc(Br)cc1 (configuration not stated)	/	-22%	/	-2%	2%	/
c1ccc2[nH]cnc2c1	/	-2%	/	/	0%	/
CCC(C(=O)O)C1OC(C(C)C(O)C(C)C(=O)C(CC)C2OC3(C=CC(O)C4(CCC(C)(C5CCC(O)(CC)C(C)O5)O4)O3)C(C)CC2C)C(C)CC1C (configuration not stated)	10%	/	-14%	/	/	4
CCN(Cc1ccccc1)c1ccc(/C=C(\C#N)c2ccccn2)cc1	?	1%	13%	?	7%	?
COc1ccc(-c2nc(CS(=O)CC(=O)NCCC3=CCCCC3)c(C)o2)cc1 (configuration not stated)	-8%	-23%	-8%[11.7 µM]	4%	1%	0
COc1cc2cc(CN(Cc3nnnn3Cc3ccccc3)CC3CCCO3)c(=O)[nH]c2cc1OC (configuration not stated)	-6%	28µM*	-11%	0%	-2%	0
COCc1cc(C)n(CC(=O)Nc2ccc(Cl)cc2Cl)c(=O)c1C#N	1%	25µM*	-4%	-4%	0%	4
CCn1c(C)nc2cc(-c3nc4n(n3)Cc3ccccc3-4)ccc21	-9%	?	28µM*	-3%	2%	1
Cc1nn(-c2ccccc2)c(C)c1/C=N/NC(=O)c1cc(-c2cccs2)[nH]n1	-6%	-5%	27%	0%	-1%	5
CC(C)(CNC(=O)c1ccc([N+](=O)[O-])c(Cl)c1)CNC(=O)c1ccc([N+](=O)[O-])c(Cl)c1	-4%	16µM*	/	-1%	-3%	5
O=S(=O)(c1cccc(F)c1)N1CCN(c2nc(-c3cccs3)nc3ccccc23)CC1	/	?	/	/	0%	/
Cc1noc(C)c1-c1ccc2ncnc(NCc3ccc(Br)cc3)c2c1	/	/	45%	/	/	-3
Cc1ccc(SCC(=O)NCC(C)C)cc1	-5%	2%	1%	0%	-1%	-2
CCCN(Cc1cc2cc(C)ccc2[nH]c1=O)C(=O)c1ccccn1	-4%	1%	/	-2%	4%	1
c1cc(CNc2ccc(N3CCOCC3)cc2)ccn1	0%	32µM*	-14%	0%	1%	3
CCOc1ccc(OCC)c(-n2cnnn2)c1	/	-3%	/	5%	-1%	/
COc1ccc(C(NC(=O)C(C)C)c2ccc3cccnc3c2O)cc1 (configuration not stated)	-2%	/	/	3.5µM*	1%	0
CCOC(=O)COc1ccc2c(c1)C(=O)CC(C)(c1cccnc1)O2 (configuration not stated)	-5%	28µM*	0%	1%	4%[38.3 µM]	-2

Assay outcomes from PubChem.
